Paper PMC7819943, “Rice protein-binding microarrays: a tool to detect cis-acting elements near promoter regions in rice”
The full ranking holds about 35,000 sequences; the median of “fluorescence intensity (a.u.)” is about 10,000, and the highest 2% start at about 52,000. Many of the other results were omitted from the sample, so the highest values are more common in it than they were.

The sequences below were run against T1, OsWOX13 (Oryza sativa, UniProt Q5QMM3 1-267) (assay: protein-binding microarray (RPBM); PBS, 2% BSA, 51.3 ng/ul salmon testes DNA, 50 uM zinc acetate, 200 nM TF, 25 C, 1 h; high values mean tight binding). Details: protein: recombinant; tags: N-terminal polyhistidine and DsRed monomer fusion (pET32a); label: CyDye5-dUTP incorporated in the synthesized complementary strand; 3' TTTTT single-stranded linker to array surface; dsDNA, one strand shown.
T1 sequence: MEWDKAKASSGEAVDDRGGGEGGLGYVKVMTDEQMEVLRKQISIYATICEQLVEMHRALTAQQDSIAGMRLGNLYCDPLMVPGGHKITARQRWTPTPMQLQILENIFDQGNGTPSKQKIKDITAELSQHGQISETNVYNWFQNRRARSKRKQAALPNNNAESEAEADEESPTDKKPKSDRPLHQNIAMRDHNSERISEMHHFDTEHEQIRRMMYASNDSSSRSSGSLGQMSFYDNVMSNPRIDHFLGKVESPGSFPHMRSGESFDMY
Procedure, shortened: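 Transcription factors, each fused N-terminally to a polyhistidine tag and DsRed, were expressed in E. coli BL21-CodonPlus and purified on Ni–NTA. A custom Agilent array was made double-stranded by primer extension with Cy5-dUTP and blocked with 2% BSA. It was incubated with 200 nM protein in PBS, 2% BSA, salmon testes DNA and 50 µM zinc acetate at 25 °C for 1 h, then washed. The binding signal is per-feature fluorescence intensity (arbitrary units) read on an Axon 4000B scanner.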
For “GAGCCTAATTACGCCATGATTTGACAATGTGGTGCTACAGCGGAGTCACCTAGTGCAG”, the binding signal was 39300 fluorescence intensity (a.u.).
In the case of “TGCTAATGATGGATTAATTAAGCTTAATAAATTCATCTCGCGGAGTCACCTAGTGCAG”, the binding signal is reported as 53700 fluorescence intensity (a.u.).
With “AATACACATTGACAGATGAGTTAACGCCCGTGACAGGCTGCGGAGTCACCTAGTGCAG” the binding signal was 20500 fluorescence intensity (a.u.).
With “TTGATTGCTTGTTTGATTGGTGGTTCTTGAGCGAGAAGAGCGGAGTCACCTAGTGCAG” the binding signal was 63300 fluorescence intensity (a.u.).
In the case of “CTTTAAATTTTAACTTTTGCATTGGCTTATTAGACCAACTCGGAGTCACCTAGTGCAG”, the binding signal is reported as 4620 fluorescence intensity (a.u.).
For “CCAATGATTGATCGATTTCTCTCCATACGCCGTGTGCCAACGGAGTCACCTAGTGCAG”, the binding signal was 59700 fluorescence intensity (a.u.).
For “GAGAAATGGTAATTTAGCATGCTTATATATTGAGGTTTAGCGGAGTCACCTAGTGCAG”, the binding signal was 8510 fluorescence intensity (a.u.).
In the case of “TGGAGAGTTTTGATTGGTTGGGAAGAGAATGTTGATAGAGCGGAGTCACCTAGTGCAG”, the binding signal is reported as 20200 fluorescence intensity (a.u.).
“TGGAGGGATTTGATTTGGAAAGGATTTGGATTCGGGATTGCGGAGTCACCTAGTGCAG” was tested, and the binding signal was 3870 fluorescence intensity (a.u.).
“CGCCGTAACAATCAGAACCAATCATGCTCTATGTGTAGTTCGGAGTCACCTAGTGCAG” was tested, and the binding signal was 30300 fluorescence intensity (a.u.).
“GATATTAGATTGGCTATAGATGAATTGGAGTTAGTAGTGGCGGAGTCACCTAGTGCAG” was tested, and the binding signal was 52700 fluorescence intensity (a.u.).
For “TTCCAACCAATCATAACCCAATAAGAGCAAAATGGAAAACCGGAGTCACCTAGTGCAG”, the binding signal was 4060 fluorescence intensity (a.u.).
In the case of “ATTAAATTTGAAAATTTATTAAATTGTGCTGATAAGTCAACGGAGTCACCTAGTGCAG”, the binding signal is reported as 14500 fluorescence intensity (a.u.).
In the case of “AGTGATTATAATATTGTTCACAAATTTACAAACCTCTCATCGGAGTCACCTAGTGCAG”, the binding signal is reported as 36700 fluorescence intensity (a.u.).
For “GTAAATTGTTTACTATCGAATGTACATGCTATATATATTGCGGAGTCACCTAGTGCAG”, the binding signal was 20400 fluorescence intensity (a.u.).
In the case of “ATTAACTATAATTATCGGCTGCAATCTAATTCGAATGTAGCGGAGTCACCTAGTGCAG”, the binding signal is reported as 30300 fluorescence intensity (a.u.).
“AAGATACGTGATTGAAATCATTCCATTATGGACGACATTGCGGAGTCACCTAGTGCAG” was tested, and the binding signal was 54000 fluorescence intensity (a.u.).
With “GATTTATTGACATCTATATGAATATAGACATTGATAAAAGCGGAGTCACCTAGTGCAG” the binding signal was 8710 fluorescence intensity (a.u.).
“ATATAATAGCTAATCAAACACTAGTCCGAAGACGTAGTATCGGAGTCACCTAGTGCAG” was tested, and the binding signal was 21700 fluorescence intensity (a.u.).
For “TTTGGGATTATTATAATCTAGATTATTGAGTCATATTACTCGGAGTCACCTAGTGCAG”, the binding signal was 10300 fluorescence intensity (a.u.).
In the case of “ACGTAATTATAATTTATTTTATTATGAGTTGTTTTATCACCGGAGTCACCTAGTGCAG”, the binding signal is reported as 37000 fluorescence intensity (a.u.).
“GTTTGATTGTTTTCTAGTGTACTACACTTCCCTAGAACGTCGGAGTCACCTAGTGCAG” was tested, and the binding signal was 55000 fluorescence intensity (a.u.).
“CATGGTGAATTGGTGATTTTATAATGATGCTAAGCTTTGACGGAGTCACCTAGTGCAG” was tested, and the binding signal was 4860 fluorescence intensity (a.u.).
“AATGTGAGCATGTGATTTAAATTTGAGAAAATTCAACTTGCGGAGTCACCTAGTGCAG” was tested, and the binding signal was 3660 fluorescence intensity (a.u.).
“ATACTGTCATCAATTGATTACTCTGACCGTCGATCACACACGGAGTCACCTAGTGCAG” was tested, and the binding signal was 34100 fluorescence intensity (a.u.).
For “ACATTTGTGATTTTCCTAGGTAATGGTGAGATTTTATAGGCGGAGTCACCTAGTGCAG”, the binding signal was 3220 fluorescence intensity (a.u.).
“TGTTGTGATTGGTTGAGAAATGTGGGTATGTGAGAAAATACGGAGTCACCTAGTGCAG” was tested, and the binding signal was 15200 fluorescence intensity (a.u.).
For “GAATAACAGACATATCATATTTGTTGCCTCCTGGTGGCTACGGAGTCACCTAGTGCAG”, the binding signal was 7840 fluorescence intensity (a.u.).
In the case of “ATGATAACTGATTGCAATAAGGTTAGGATGTTGTCACACCCGGAGTCACCTAGTGCAG”, the binding signal is reported as 52900 fluorescence intensity (a.u.).
In the case of “TCATAATTAATTAGAAGTGGCTGCATGTGAGAATGTTTGGCGGAGTCACCTAGTGCAG”, the binding signal is reported as 53800 fluorescence intensity (a.u.).
In the case of “GGTTAATTTGACATAAACAGCGTCAGAAATGTAGTTCATGCGGAGTCACCTAGTGCAG”, the binding signal is reported as 57900 fluorescence intensity (a.u.).
“GCAGCTGACAGATGGAGGGATGTTCAGGATGTCCGGAGAACGGAGTCACCTAGTGCAG” was tested, and the binding signal was 3250 fluorescence intensity (a.u.).
In the case of “GTAGATAGATGGCACATTGGCAGTGATGGCTGTGTACAGTCGGAGTCACCTAGTGCAG”, the binding signal is reported as 8260 fluorescence intensity (a.u.).
With “GCTAATTGCAATTTTGGCCGTCCATAAAGAGCTTGCGGCCCGGAGTCACCTAGTGCAG” the binding signal was 52900 fluorescence intensity (a.u.).
For “TTGGACACTAATTATAAATATTAAATATAGACTATTAATACGGAGTCACCTAGTGCAG”, the binding signal was 4640 fluorescence intensity (a.u.).
“CAGAATTTACAAAATGGATTGACCAAAAGCCTAATTAATTCGGAGTCACCTAGTGCAG” was tested, and the binding signal was 7770 fluorescence intensity (a.u.).
In the case of “GCTTGACGACACCATTCGGATTGTTCCATCACTTCCATACCGGAGTCACCTAGTGCAG”, the binding signal is reported as 3540 fluorescence intensity (a.u.).
With “CCTAATTAATCCATAATTATCAAAAGTTTACTGTAGCATCCGGAGTCACCTAGTGCAG” the binding signal was 62800 fluorescence intensity (a.u.).
For “CATTATAGATTAATACATTTTGGGATGGAGGGAGTACTCACGGAGTCACCTAGTGCAG”, the binding signal was 3200 fluorescence intensity (a.u.).
For “CTTGGCTGAAACAAATCAATTAACATCACAAACAGGAGAACGGAGTCACCTAGTGCAG”, the binding signal was 11300 fluorescence intensity (a.u.).
For “CTTATTCACTTGTGATTGTGATGATTAGCGAACAGAGTTGCGGAGTCACCTAGTGCAG”, the binding signal was 18700 fluorescence intensity (a.u.).
“CAAAATTTGATGAATGGAAGGGTCGAAACTGAGTGATTGCCGGAGTCACCTAGTGCAG” was tested, and the binding signal was 23600 fluorescence intensity (a.u.).
